Measurements reported in PubChem BioAssay (NCI).
About 83,000 compounds went through this panel and 20% of them were active in at least one assay; those are over-represented in the sample as a whole.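 Growth was measured after 48 h exposure to one concentration of compound in 96-well plates. Values under 10 count as active.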 Activity calls are given as the source filed them.

Key:
Assay in all cases: NCI-60 one-dose screen, 48 h (100 = growth as untreated, 0 = no growth, -100 = all killed)
Details in all cases: 10 µM unless noted
NCI-H23 lung = system: NCI-H23 lung
NCI-H226 lung = system: NCI-H226 lung
NCI-H322M lung = system: NCI-H322M lung
HOP-62 NSCLC = system: HOP-62 NSCLC
NCI-H460 lung = system: NCI-H460 lung
HOP-92 NSCLC = system: HOP-92 NSCLC
NCI-H522 lung = system: NCI-H522 lung
A549/ATCC NSCLC = system: A549/ATCC NSCLC
786-0 renal = system: 786-0 renal
COLO 205 colon = system: COLO 205 colon

Measured: growth

COc1cc2c(cc1OC)C(=O)/C(=C/c1cc(-c3ccc4c(c3)OCO4)n[nH]1)C2
inactive: NCI-H23 lung 22.4% | NCI-H226 lung 47.1% | A549/ATCC NSCLC 27.8%
active: NCI-H322M lung -5.69% | HOP-62 NSCLC -52.5% | NCI-H460 lung -82.2% | HOP-92 NSCLC -4.09% | NCI-H522 lung -63.6% | 786-0 renal -89.8% | COLO 205 colon 7.58%

O=C(/C=C/c1cccc(O)c1)c1ccccc1O
active: NCI-H522 lung -37.3%
inactive: NCI-H23 lung 86.8% | NCI-H226 lung 98.2% | NCI-H322M lung 98.4% | HOP-62 NSCLC 94.4% | NCI-H460 lung 88.2% | HOP-92 NSCLC 68.6% | A549/ATCC NSCLC 96.6% | 786-0 renal 103% | COLO 205 colon 104%

Fc1ccc(Nc2nc(Nc3ccc(-c4nc5ccccc5[nH]4)cc3)nc(N3CCCC3)n2)cc1
inactive: NCI-H23 lung 75.1% | NCI-H226 lung 79.9% | NCI-H322M lung 96% | HOP-62 NSCLC 78.6% | NCI-H460 lung 70.4% | HOP-92 NSCLC 64.4% | NCI-H522 lung 78.8% | A549/ATCC NSCLC 61.2% | 786-0 renal 85.2% | COLO 205 colon 86%

O=C(/C=C\c1ccc2c(c1)OCO2)/C=C/c1ccc2c(c1)OCO2
inactive: NCI-H23 lung 84.8% | NCI-H226 lung 67.7% | NCI-H322M lung 99.2% | HOP-62 NSCLC 91.4% | NCI-H460 lung 99.1% | HOP-92 NSCLC 87.8% | NCI-H522 lung 97.4% | A549/ATCC NSCLC 92.9% | 786-0 renal 64.6% | COLO 205 colon 110%

Cn1cc(-c2csc(-c3cn(CCN)c4ccc(F)cc34)n2)c2cccnc21
inactive: NCI-H23 lung 72.4% | NCI-H226 lung 80.2% | NCI-H322M lung 73% | HOP-62 NSCLC 64.7% | NCI-H460 lung 23.4% | HOP-92 NSCLC 48.5% | NCI-H522 lung 81.2% | A549/ATCC NSCLC 42% | 786-0 renal 79.4% | COLO 205 colon 67.1%

Cc1ccc(-c2ccc(Nc3ccccc3)nn2)cc1S(N)(=O)=O
inactive: NCI-H23 lung 96.2% | NCI-H226 lung 99.2% | NCI-H322M lung 108% | HOP-62 NSCLC 107% | NCI-H460 lung 82.9% | HOP-92 NSCLC 98.9% | NCI-H522 lung 96.1% | A549/ATCC NSCLC 79.4% | 786-0 renal 103% | COLO 205 colon 96%

COc1ccc2c(c1)C/C(=C\c1cc(-c3cc(OC)c(OC)c(OC)c3)n[nH]1)C2=O
inactive: NCI-H23 lung 90.2% | NCI-H226 lung 82.3% | NCI-H322M lung 93.9% | HOP-62 NSCLC 103% | NCI-H460 lung 106% | HOP-92 NSCLC 79.1% | NCI-H522 lung 60.6% | A549/ATCC NSCLC 92.9% | 786-0 renal 95.9% | COLO 205 colon 109%

COc1cccc(-c2nn(-c3ccccc3)cc2-c2ccnc(NCCNS(=O)(=O)c3ccc(C(F)(F)F)cc3)c2)c1
active: HOP-92 NSCLC -10.9% | NCI-H522 lung 1.9% | 786-0 renal 3.75% | COLO 205 colon -73.5%
inactive: NCI-H23 lung 17.1% | NCI-H226 lung 34.8% | NCI-H322M lung 45.1% | HOP-62 NSCLC 35.6% | NCI-H460 lung 11.4% | A549/ATCC NSCLC 14.2%

Cc1ccccc1-c1nc(C(Cl)Cl)nc2cc(-c3ccccc3)nn12
inactive: NCI-H23 lung 50.4% | NCI-H226 lung 75.3% | NCI-H322M lung 86.3% | HOP-62 NSCLC 54.9% | NCI-H460 lung 81.5% | HOP-92 NSCLC 45.8% | NCI-H522 lung 82.8% | A549/ATCC NSCLC 25.1% | 786-0 renal 93.7% | COLO 205 colon 41.7%

CC1=NN(c2ccc(S(=O)(=O)O)cc2Cl)C(=O)C1
inactive: NCI-H23 lung 92.5% | NCI-H226 lung 101% | NCI-H322M lung 112% | HOP-62 NSCLC 90% | NCI-H460 lung 103% | HOP-92 NSCLC 91.7% | NCI-H522 lung 97.4% | A549/ATCC NSCLC 99.7% | 786-0 renal 97.6% | COLO 205 colon 112%

N=C(N)N=Nc1ccc(O)cc1
inactive: NCI-H23 lung 68% [100 µM] | NCI-H226 lung 73.5% [100 µM] | NCI-H322M lung 80.2% [100 µM] | HOP-62 NSCLC 76.9% [100 µM] | NCI-H460 lung 84.1% [100 µM] | HOP-92 NSCLC 84% [100 µM] | NCI-H522 lung 37.7% [100 µM] | A549/ATCC NSCLC 93.3% [100 µM] | 786-0 renal 28.9% [100 µM] | COLO 205 colon 57.2% [100 µM]

CN1CCN(CCOc2ccc(-c3cnc4c(-c5ccccc5F)cnn4c3)cc2)CC1
active: NCI-H460 lung -63.3% | HOP-92 NSCLC 2.22% | 786-0 renal -73.5% | COLO 205 colon -79.3%
inactive: NCI-H23 lung 46.5% | NCI-H226 lung 105% | NCI-H322M lung 57.9% | HOP-62 NSCLC 64.7% | NCI-H522 lung 66.8% | A549/ATCC NSCLC 22.4%

O=S(=O)(NCCCNc1cc(-c2cn(-c3ccccc3)nc2-c2cccc(O)c2)ccn1)c1ccc(F)cc1
inactive: NCI-H23 lung 44.4% | NCI-H226 lung 54.1% | NCI-H322M lung 51.2% | HOP-62 NSCLC 53.8% | NCI-H460 lung 24.9% | HOP-92 NSCLC 57.7% | NCI-H522 lung 37.6% | A549/ATCC NSCLC 38.8%
active: 786-0 renal -4.8% | COLO 205 colon -66.1%

NC1=C(C/C(N)=N\O)C(c2ccccc2Cl)c2c(ccc3ccccc23)O1 (stereo not given)
inactive: NCI-H23 lung 86.9% | NCI-H226 lung 89.4% | NCI-H322M lung 96.4% | HOP-62 NSCLC 78.2% | NCI-H460 lung 87.8% | HOP-92 NSCLC 75.7% | NCI-H522 lung 55.4% | A549/ATCC NSCLC 87.3% | 786-0 renal 93.4% | COLO 205 colon 118%

C#CCN=C[C@]12CC[C@@H](C(=C)C)[C@@H]1[C@H]1CC[C@@H]3[C@@]4(C)CCC(=O)C(C)(C)[C@@H]4CC[C@@]3(C)[C@]1(C)CC2
inactive: NCI-H23 lung 50.5% | NCI-H226 lung 73.2% | NCI-H322M lung 103% | HOP-62 NSCLC 88.8% | NCI-H460 lung 70.8% | HOP-92 NSCLC 65.4% | NCI-H522 lung 51% | A549/ATCC NSCLC 46.1% | 786-0 renal 74.9% | COLO 205 colon 65.8%

COc1cc2nc(Cl)nc(Nc3cccc(C(=O)/C=C/c4ccccc4)c3)c2cc1OC
inactive: NCI-H23 lung 68.6% | NCI-H226 lung 66.1% | NCI-H322M lung 90.3% | HOP-62 NSCLC 70.1% | NCI-H460 lung 89% | HOP-92 NSCLC 82.2% | NCI-H522 lung 56.9% | A549/ATCC NSCLC 74.5% | 786-0 renal 52.7% | COLO 205 colon 62.9%

NC(=O)NCC1CCCCC1
inactive: NCI-H23 lung 90.7% | NCI-H226 lung 102% | NCI-H322M lung 104% | HOP-62 NSCLC 112% | NCI-H460 lung 105% | HOP-92 NSCLC 114% | NCI-H522 lung 93.3% | A549/ATCC NSCLC 109% | 786-0 renal 101% | COLO 205 colon 111%

COc1ccc(C(=O)c2ccc(C)cc2)c(OC)c1OC
inactive: NCI-H23 lung 82.9% | NCI-H226 lung 90.1% | NCI-H322M lung 111% | HOP-62 NSCLC 78.5% | NCI-H460 lung 87.1% | HOP-92 NSCLC 85.6% | NCI-H522 lung 81.8% | A549/ATCC NSCLC 78.3% | 786-0 renal 107% | COLO 205 colon 70.8%

N#CC1=C(N)Oc2c(c(N)nn2-c2ccccc2)C1c1ccc(Cl)cc1 (stereo not given)
inactive: NCI-H23 lung 93.4% | NCI-H226 lung 87.2% | NCI-H322M lung 101% | HOP-62 NSCLC 89.8% | NCI-H460 lung 103% | HOP-92 NSCLC 92.7% | NCI-H522 lung 87.6% | A549/ATCC NSCLC 100% | 786-0 renal 98.8% | COLO 205 colon 106%

COc1ccc2c(c1)c(-c1nc(-c3c[nH]c4ncccc34)cs1)cn2CCN
inactive: NCI-H23 lung 68% | NCI-H226 lung 70.6% | NCI-H322M lung 57.7% | HOP-62 NSCLC 58.3% | NCI-H460 lung 45% | HOP-92 NSCLC 29% | NCI-H522 lung 65.6% | A549/ATCC NSCLC 48.2% | 786-0 renal 72.1% | COLO 205 colon 32.2%

CC(=O)n1c(/C(C#N)=C/c2ccc(N(C)C)cc2)cc2ccccc21
inactive: NCI-H23 lung 40.5% | NCI-H226 lung 61.1% | NCI-H322M lung 53.3% | HOP-62 NSCLC 31.3% | NCI-H460 lung 15% | HOP-92 NSCLC 70.9% | NCI-H522 lung 23.1% | A549/ATCC NSCLC 48.8% | 786-0 renal 41.3% | COLO 205 colon 16.5%

CCN1CCN(C(=O)[C@@]2(C)CC[C@]3(C)CC[C@]4(C)C(=CC(=O)[C@@H]5[C@@]6(C)CC[C@H](OCCC#N)C(C)(C)[C@@H]6CC[C@]54C)[C@@H]3C2)CC1
inactive: NCI-H23 lung 87.9% | NCI-H226 lung 89.9% | NCI-H322M lung 106% | HOP-62 NSCLC 100% | NCI-H460 lung 99.9% | HOP-92 NSCLC 70.8% | NCI-H522 lung 95.4% | A549/ATCC NSCLC 84.1% | 786-0 renal 51% | COLO 205 colon 95.7%

C=C1C(=O)O[C@H]2[C@H]1CC/C(Cn1cc(-c3ccc(F)cc3)nn1)=C\CC[C@@]1(C)O[C@@H]21
inactive: NCI-H322M lung 80.6% | HOP-62 NSCLC 44.4% | NCI-H460 lung 77.4% | A549/ATCC NSCLC 60.2%
active: NCI-H23 lung 5.71% | NCI-H226 lung -31.3% | HOP-92 NSCLC -67.7% | NCI-H522 lung -80.4% | 786-0 renal -71.5% | COLO 205 colon -84.4%

Cc1cc(N(CCNc2ccnc3cc(Cl)ccc23)Cc2ccco2)nc(Cl)n1
active: NCI-H226 lung -62.3% | HOP-62 NSCLC -48.2% | NCI-H460 lung -59.8% | HOP-92 NSCLC -76.9% | NCI-H522 lung -8.16% | A549/ATCC NSCLC -55.8% | 786-0 renal -92.8% | COLO 205 colon -53.5%
inactive: NCI-H23 lung 14.2% | NCI-H322M lung 12.6%

CCN1CCN(C(=O)[C@@]2(C)CC[C@]3(C)CC[C@]4(C)C(=CC(=O)[C@@H]5[C@@]6(C)CC[C@H](OC7C[C@@H](O)[C@@H](O)C(C)O7)C(C)(C)[C@@H]6CC[C@]54C)[C@@H]3C2)CC1 (stereo not given in full)
active: NCI-H460 lung -79.5% | HOP-92 NSCLC 0.911% | 786-0 renal -60.5%
inactive: NCI-H23 lung 45.2% | NCI-H226 lung 26.3% | NCI-H322M lung 37% | HOP-62 NSCLC 26.9% | NCI-H522 lung 38.6% | A549/ATCC NSCLC 12.5% | COLO 205 colon 106%
